In PubChem BioAssay (NCI):
Where “and” joins values, the source holds several entries; their conditions need not be identical. Equal values may be shown once. Compounds without any hit were thinned out: in the full panel of roughly 83,000, 20% have a hit.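 A percent growth of 40 corresponds to 60% growth inhibition; 0 means no net growth; -100 means all cells died. Active threshold: below 10.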

Legend:
Test in all cases: NCI-60 one-dose screen, 48 h (100 = growth as untreated, 0 = no growth, -100 = all killed)
Conditions in all cases: 10 µM unless noted
[1] = tested on: SK-MEL-2 melanoma
[2] = tested on: EKVX NSCLC
[3] = tested on: UO-31 renal
[4] = tested on: TK-10 renal
[5] = tested on: ACHN renal
[6] = tested on: CAKI-1 renal
[7] = tested on: A498 renal
[8] = tested on: CCRF-CEM leukemia
[9] = tested on: MOLT-4 leukemia
[10] = tested on: SN12C renal

Measured: growth

Nc1ccc(O)c(C(=O)O)c1
inactive: [1] 110% and 124% and 122% | [2] 101% and 99.5% and 106% | [3] 101% and 92% and 67.8% | [4] 133% and 110% and 98.8% | [5] 99.3% and 108% and 82.8% | [6] 107% and 102% and 99.8% | [7] 108% and 88% | [8] 106% | [9] 97.8% and 104% and 105%

COC(=O)c1nc(N)nc(C(=O)OC)c1C(=O)c1ccc(F)cc1
inactive: [1] 105% | [2] 104% | [4] 109% | [5] 116% | [6] 96.1% | [7] 120% | [8] 106% | [9] 156%

O=c1[nH]nnc2cc(Cl)ccc12
inactive: [1] 121% and 144% | [2] 105% and 97.3% | [10] 105% and 100% | [4] 99.3% and 105% | [7] 106% | [8] 114% and 103% | [9] 104% and 95.9%

CCOC(=O)C(N)Cc1cc(I)c(O)c(I)c1 (stereo unspecified)
inactive: [1] 108% and 120% | [2] 101% and 113% | [3] 81.6% and 78.6% | [4] 120% and 107% | [6] 91.6% and 89.2% | [7] 103% | [8] 100% and 103% | [9] 102% and 112%

COC(=O)C(Cc1cn(C(C)=O)c2ccccc12)P(=O)(OC)OC (stereo unspecified)
inactive: [1] 102% | [2] 90.6% | [10] 97.7% | [4] 100% | [6] 102% | [7] 115% | [8] 110% | [9] 108%

CCC(C)NC(=O)c1ccccc1C (stereo unspecified)
inactive: [1] 104% | [2] 91.2% | [3] 94.2% | [4] 99.3% | [6] 95.3% | [7] 89.2% | [8] 103% | [9] 114%

CCOCCC(=O)O
inactive: [1] 109% | [2] 98.8% | [4] 103% | [5] 110% | [7] 80.1% | [8] 98.9% | [9] 116%

N#Cc1c(N)nc2c(c(-c3ccc(Cl)cc3)nn2-c2ccccc2)c1C#N
inactive: [1] 122% [100 µM] | [2] 83% [100 µM] | [4] 128% [100 µM] | [5] 86.9% [100 µM] | [6] 108% [100 µM] | [7] 113% [100 µM] | [8] 98.9% [100 µM] | [9] 114% [100 µM]

Cc1c(Cl)cc(Cl)c(N)c1Cl
inactive: [1] 104% | [2] 103% | [3] 92.6% | [4] 109% | [5] 115% | [6] 88.7% | [7] 91% | [8] 95.5% | [9] 110%

Cc1cccc(Cl)c1N
inactive: [1] 121% | [2] 122% | [3] 103% | [4] 111% | [6] 92.8% | [7] 107% | [8] 128% | [9] 100%

CCCC(=O)OCC(COC(=O)CCC)OC(=O)CCC
inactive: [1] 99.2% | [2] 93.7% | [4] 99.4% | [5] 108% | [6] 94.8% | [7] 104% | [8] 95.4% | [9] 102%

N=c1sc2ccccc2n1CC(=O)O
inactive: [1] 95.4% | [2] 104% | [3] 86.4% | [4] 96.9% | [5] 105% | [6] 97.8% | [7] 102% | [8] 85.8% | [9] 117%

O=C(O)COc1ccccc1F
inactive: [1] 102% | [2] 111% | [3] 103% | [4] 109% | [5] 108% | [6] 93.2% | [7] 102% | [8] 92.3% | [9] 95.3%
